Test results: PubChem BioAssay (NCATS)
Records with an inconclusive call do not appear. The source made the active and inactive calls. Unless noted, the call rests on the fitted dose curve; in most records, active means well fitted curve in the direction sought with a large enough effect; inconclusive means small, poorly fitted or top-dose-only effect, or another doubt; inactive means no such curve, though single readings can be large; an effect the other way counts as inactive or inconclusive.

Assays:
[1] = qHTS Assay for Lipid Storage Modulators (AID 1519; calls by dose curve; further: potency means the concentration at half of the fitted maximal effect; on activity change, negative = inhibition: on the % scale 0 is the no-effect control and ±100 the full control effect); conditions: Drosophila S3 cells, BODIPY lipid droplet/cell ratio, laser cytometry, cells loaded with oleic acid; for activity change, negative = inhibition: at 57.5 µM (top of the series)
Summary of the method: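 Cells seeded at 5,000 per well were treated with compounds over a concentration series and loaded with oleic acid (400 uM, as added). Lipid droplet fluorescence (488 nm excitation, 500-530 nm channel) was read by laser-scanning cytometry and normalized to 20 uM Triacsin C.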

[2] = target: DNA repair nuclease/redox regulator APEX1 (Homo sapiens) (UniProt P27695); test: qHTS Validation Assay for Inhibitors of the Human Apurinic/apyrimidinic Endonuclease 1 (APE1) (AID 1705;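 further: TAMRA fluorescence gain over two minutes as APE1 cuts a quenched THF abasic duplex; on the % scale 0 is the no-effect control and ±100 the full control effect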)
Chain of DNA repair nuclease/redox regulator APEX1 (Homo sapiens) (P27695 whole entry, looked up): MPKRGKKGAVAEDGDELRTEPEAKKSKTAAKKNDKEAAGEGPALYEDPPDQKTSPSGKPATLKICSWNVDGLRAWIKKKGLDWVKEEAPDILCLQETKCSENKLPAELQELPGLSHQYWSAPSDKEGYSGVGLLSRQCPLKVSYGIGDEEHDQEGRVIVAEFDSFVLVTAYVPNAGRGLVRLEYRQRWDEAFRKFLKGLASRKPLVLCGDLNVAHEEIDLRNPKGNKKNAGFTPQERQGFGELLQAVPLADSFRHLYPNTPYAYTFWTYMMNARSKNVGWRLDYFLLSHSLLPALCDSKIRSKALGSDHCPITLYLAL
Summary of the method: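 Human APE1 was preincubated with compound for 15 min at room temperature, then 50 nM (final) THF-abasic double-stranded DNA substrate bearing 5'-TAMRA and 3'-BHQ-2 was added. Incision-driven fluorescence rise (ex 525/em 598 nm) was read kinetically.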

[3] = target: Endonuclease 4 (Escherichia coli (strain K12)) (UniProt P0A6C1); test: Counterscreen for APE1 Inhibitors: qHTS Validation Assay for Inhibitors of Endonuclease IV (AID 1708); further: potency means the concentration at half of the fitted maximal effect; on activity change, negative = inhibition: on the % scale 0 is the no-effect control and ±100 the full control effect
Summary of the method: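 Read-out: fluorescence rise (ex 525/em 598 nm) from incision of a TAMRA/BHQ-2 double-stranded THF abasic-site substrate (50 nM), measured kinetically; third-minus-first read difference gave reaction progress. Enzyme 2 nM.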

[4] = qHTS for differential inhibitors of proliferation of Plasmodium falciparum line 7G8 (AID 1815);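 further: parasite growth measured after three days of incubation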; further: potency means the concentration at half of the fitted maximal effect;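 on activity change, negative = inhibition: plate controls were vehicle wells for no effect and reference inhibitor wells for full effect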
[5] = Cell Viability - LYMP2-010 (AID 981); further: nearly all actives have a fitted effect of over 55% in size; further: potency means the concentration at half of the fitted maximal effect
Summary of the method: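 This 24 hr viability screen uses LYMP2-010 lymphoblastoid cells, quantifies ATP via luciferase luminescence, and derives AC50 from Hill fits of qHTS concentration-response data.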

[6] = Cell Viability - LYMP2-012 (AID 982);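 further: cellular ATP by luciferase luminescence where a drop means cytotoxicity; cells exposed to compound for one day before reading; nearly all actives have a fitted effect of over 55% in size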; further: potency means the concentration at half of the fitted maximal effect
[7] = Cell Viability - LYMP2-014 (AID 983);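 further: cells exposed to compound for 24 h at 37 °C; nearly all actives have a fitted effect of over 50% in size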; further: potency means the concentration at half of the fitted maximal effect
Summary of the method: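 Quantitative HTS in lymphoblastoid cells: 24 hr compound exposure, then CellTiter-Glo ATP luminescence. Positive control was tetraoctylammonium bromide, 6.4pM to 92 uM.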

[8] = Cell Viability - LYMP2-016 (AID 984); further: nearly all actives have a fitted effect of over 55% in size; further: potency means the concentration at half of the fitted maximal effect
Summary of the method: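 Human lymphoblastoid cells (LYMP2-016), 2500/well in complete medium, preincubated 5 hr at 37 C, then compound-treated 24 hr at 37 C. Intracellular ATP read by CellTiter-Glo luminescence after 30 min at room temperature; AC50 from Hill-equation concentration-response fits.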

[9] = Cell Viability - LYMP2-018 (AID 985); further: nearly all actives have a fitted effect of over 50% in size; further: potency means the concentration at half of the fitted maximal effect
Summary of the method: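 In this qHTS viability assay, cells are treated for 24 hr and cellular ATP is quantified by luciferase-based luminescence, with tetraoctylammonium bromide as positive control.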

[10] = Cell Viability - LYMP2-020 (AID 986);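 further: cells exposed to compound for 24 h at 37 °C; nearly all actives have a fitted effect of over 55% in size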; further: potency means the concentration at half of the fitted maximal effect
Summary of the method: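 Cells at 2500 per well receive a 24 hr compound exposure at 37 C. Viability is measured as ATP-dependent luciferase luminescence, with AC50 modeled from qHTS concentration-response curves.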

[11] = Cell Viability - LYMP2-022 (AID 987); further: nearly all actives have a fitted effect of over 55% in size; further: potency means the concentration at half of the fitted maximal effect
Summary of the method: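 In this qHTS cytotoxicity screen, compound titrations were incubated 24 hr at 37 C with human lymphoblastoid cells in complete medium. Luciferase-based ATP luminescence provided the viability signal.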

[12] = Cell Viability - LYMP2-024 (AID 988); further: nearly all actives have a fitted effect of over 60% in size; further: potency means the concentration at half of the fitted maximal effect
Summary of the method: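 Cells at 2500 per well received compound for 24 hr after a 5 hr settling period. Viability was scored by CellTiter-Glo luminescence, with AC50 from Hill fits.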

[13] = Cell Viability - LYMP2-026 (AID 989);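 further: cells exposed to compound for 24 h at 37 °C; nearly all actives have a fitted effect of over 50% in size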; further: potency means the concentration at half of the fitted maximal effect
Summary of the method: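 Acute toxicity screen in complete culture medium, with 24 hr compound exposure at 37 C. Viability read as cellular ATP via luciferase reaction, with tetraoctylammonium bromide (6.4pM to 92 uM) as positive control.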

[14] = Cell Viability - LYMP1-002 - Assay at 24 hr (AID 993); further: potency means the concentration at half of the fitted maximal effect
Summary of the method: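 Viability was judged from intracellular ATP using a luciferase read-out, following a 24-hour compound incubation at 37 C of lymphoblastoid cells seeded at 2500 per well. Concentration-response data were fitted to the Hill equation for AC50.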

[15] = Cell Viability - LYMP1-002 - Assay at 40 hr (AID 994); further: nearly all actives have a fitted effect of over 60% in size; further: potency means the concentration at half of the fitted maximal effect
Summary of the method: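 Concentration-dependent ATP loss after 40 hr treatment at 37 C defined toxicity; AC50 values were obtained by fitting the standard Hill equation.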

[16] = Counterscreen for APE1 Inhibitors: Fluorescent Dye Displacement Validation Assay (AID 1707);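 further: plate controls were ThO with dsDNA and no compound for no effect and ThO without dsDNA for full effect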
Summary of the method: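 Reaction mixture of 250 nM Thiazole Orange and 50 nM double-stranded abasic-site DNA was dispensed, compounds were pin-transferred, and fluorescence was read at endpoint (480 nm ex, 540 nm em). Reduced fluorescence indicated dye displacement by DNA binding.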

[17] = qHTS for differential inhibitors of proliferation of Plasmodium falciparum line GB4 (AID 1816); conditions: Potency: Plasmodium falciparum GB4 proliferation inhibition;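 further: parasite growth measured after 72 h incubation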; further: potency means the concentration at half of the fitted maximal effect;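 on activity change, negative = inhibition: 0% = vehicle DMSO and -100% = reference inhibitor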
[18] = target: alpha-glucosidase (Oryza sativa, rice) (UniProt Q653V4); test: Counterscreen for Glucocerebrosidase Inhibitors: qHTS Assay for Rice alpha-Glucosidase at pH 5.0 (AID 997);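 further: 0% = full activity with enzyme and -100% = basal without enzyme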
Summary of the method: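 Endpoint fluorogenic assay at pH 5.0: compounds (0.7 nM to 77 uM) titrated against 4 nM rice enzyme and 400 uM 4-MU-alpha-glucoside for 20 min at room temperature; NaOH/glycine stop, read ex 365/em 440 nm, Hill-fitted AC50.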

[19] = target: Alpha-galactosidase (Coffea arabica) (UniProt Q42656); test: Counterscreen for Glucocerebrosidase Inhibitors: qHTS Assay for Coffee Bean alpha-Galactosidase at pH 5.9 (AID 998);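 further: plate controls were uninhibited enzyme for no effect and no-enzyme basal signal for full effect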
Chain of Alpha-galactosidase (Coffea arabica) (Q42656 whole entry, looked up): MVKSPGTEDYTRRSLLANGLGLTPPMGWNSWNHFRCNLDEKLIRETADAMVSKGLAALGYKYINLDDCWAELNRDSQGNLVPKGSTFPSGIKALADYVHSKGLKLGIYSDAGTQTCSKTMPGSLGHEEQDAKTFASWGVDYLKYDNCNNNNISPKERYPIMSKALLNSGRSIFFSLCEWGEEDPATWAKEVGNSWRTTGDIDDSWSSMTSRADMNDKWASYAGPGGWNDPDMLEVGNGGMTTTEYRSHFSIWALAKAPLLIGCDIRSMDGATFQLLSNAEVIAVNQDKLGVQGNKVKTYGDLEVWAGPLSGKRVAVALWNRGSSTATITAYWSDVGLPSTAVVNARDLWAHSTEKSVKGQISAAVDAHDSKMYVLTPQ
Summary of the method: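 Enzyme 2 nM + cpd (0.7 nM–77 uM titration) + 4-MU-alpha-Gal 80 uM, pH 5.9 citrate/Tween-20, RT 20 min, NaOH/glycine stop pH 10, fluor 365/440. Normalized to no-enzyme and full-activity controls; Hill-fit AC50.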

[20] = Validation of Assay for Modulators of Lamin A Splicing (AID 1459; active means well fitted curve in the direction sought with a large enough effect in the signal ratio; the % refers to the signal ratio;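 further: cells exposed to compound for two days before reading; 0% is about no effect; ratio rise marks activators and ratio drop marks inhibitors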)
Summary of the method: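 S3 HeLa cells stably expressing a lamin A-EGFP splicing minigene and DsRed2 were seeded at 600 cells/well in Opti-MEM with 2% FBS, pin-dosed, and incubated 48 hrs at 37 °C, 5% CO2. Laser-scanning cytometry (488 nm) gave GFP/RFP total intensity ratio.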

[21] = measured here: cell count channel max response
[22] = measured here: lipid channel max response

CC(=O)[C@H]1CCC2C3CC[C@H]4C[C@H](O)CC[C@]4(C)C3CC[C@@]21C (stereo partly drawn)
-20.4%: max response [1, 21]
-15.9%: max response [1, 22]
active: Potency [4] 14.1 µM
inactive: activity change, negative = inhibition [1] 2.34% | Potency [2] | Potency [3]

CCCCCCCCCCCCCCCC[N+](C)(C)C
-89.4%: max response [1, 22]
-15.3%: max response [1, 21]
active: Potency [1] 11.2 µM

CC(Cc1ccc(O)cc1)NCC(O)c1cc(O)cc(O)c1 (stereo not drawn)
inactive: Potency [2] | Potency [3]

OCCCBr
inactive: Potency [5] | Potency [6] | Potency [7] | Potency [8] | Potency [9] | Potency [10] | Potency [11] | Potency [12] | Potency [13] | Potency [14] | Potency [15]

COc1ccc(C(c2ccc(OC)cc2)C(Cl)(Cl)Cl)cc1
inactive: Potency [5] | Potency [6] | Potency [7] | Potency [8] | Potency [9] | Potency [10] | Potency [11] | Potency [12] | Potency [13] | Potency [14] | Potency [15] | activity change, negative = inhibition [1] 6.03%
30.2%: max response [1, 22]
12.8%: max response [1, 21]

Clc1ccc(C(c2ccc(Cl)cc2)n2cc[n+](CC(OCc3ccc(Cl)cc3Cl)c3ccc(Cl)cc3Cl)c2)cc1 (stereo not drawn)
inactive: Potency [2] | Potency [16]
active: Potency [3] 31.6 µM | Potency [4] 7.94 µM | Potency [17] 7.08 µM

CC1=NN=C(c2ccc(N)cc2)c2cc3c(cc2C1)OCO3
inactive: outcome [18] | outcome [19] | outcome [20] | Potency [2] | Potency [3]
active: Potency [4] 10 µM

CN[C@@H](C)[C@H](O)c1ccccc1
-49.5%: max response [1, 21]
active: Potency [4] 12.6 µM | Potency [17] 10 µM
inactive: activity change, negative = inhibition [1] -15% | Potency [2] | Potency [3]
-56.7%: max response [1, 22]

CC(C)Oc1cccnc1N(C)C1CCN(Cc2ccccc2)CC1
inactive: outcome [18] | outcome [19] | outcome [20] | Potency [2] | Potency [3]

O=C(O)CCCOc1ccc(Cl)cc1Cl
22.4%: max response [1, 22]
15.4%: max response [1, 21]
inactive: activity change, negative = inhibition [1] 4.8%

Cc1cc(O)ccc1Cl
-7.09%: max response [1, 21]
inactive: Potency [5] | Potency [6] | Potency [7] | Potency [8] | Potency [9] | Potency [10] | Potency [11] | Potency [12] | Potency [13] | Potency [14] | Potency [15] | activity change, negative = inhibition [1] 8.09%
5.53%: max response [1, 22]

CCCN1CCO[C@@H]2c3cc(O)ccc3OC[C@H]21
inactive: outcome [18] | outcome [19] | outcome [20] | Potency [2] | Potency [3] | Potency [4] | Potency [17]

CC[C@@]1(O)C(=O)OCc2c1cc1n(c2=O)Cc2cc3ccccc3nc2-1
13.2%: max response [1, 21]
active: Potency [4] 1.41 µM | Potency [17] 0.794 µM
8.88%: max response [1, 22]
inactive: outcome [18] | outcome [19] | activity change, negative = inhibition [1] -4.36% | Potency [2] | Potency [3]

CCC(=O)OC1CCC2C3CCC4=CC(=O)CC[C@@]4(C)C3CC[C@]12C (stereo partly drawn)
4.67%: max response [1, 21]
inactive: activity change, negative = inhibition [1] 11.4%
18.5%: max response [1, 22]

C[N+](C)(C)CC(=O)O
inactive: outcome [19] | outcome [20] | Potency [2] | Potency [3] | Potency [4] | Potency [17]

NC1CC1c1ccccc1 (stereo not drawn)
inactive: Potency [2] | Potency [3]
active: Potency [4] 10 µM | Potency [17] 10 µM

CC(=O)NCCc1c[nH]c2ccccc12
inactive: outcome [18] | outcome [19] | outcome [20] | Potency [2] | Potency [3] | Potency [17]

CN[C@@H]1C[C@@H](c2ccc(Cl)c(Cl)c2)c2ccccc21
inactive: outcome [18] | outcome [19] | Potency [2] | Potency [3]

c1ccc(CCCN2CCN(CCOC(c3ccccc3)c3ccccc3)CC2)cc1
inactive: outcome [18] | outcome [19] | Potency [2] | Potency [3]
active: Potency [4] 4.47 µM | Potency [17] 7.08 µM

O=C(O)C(Cl)Cl
inactive: Potency [5] | Potency [6] | Potency [7] | Potency [8] | Potency [9] | Potency [10] | Potency [11] | Potency [12] | Potency [13] | Potency [14] | Potency [15]

CC(=O)[O][Hg][c]1ccccc1
active: Potency [5] 0.398 µM | Potency [6] 0.501 µM | Potency [7] 1.58 µM | Potency [8] 1 µM | Potency [9] 0.631 µM | Potency [10] 0.794 µM | Potency [11] 0.501 µM | Potency [12] 0.501 µM | Potency [13] 1.26 µM | Potency [14] 3.98 µM | Potency [15] 3.98 µM

CC(C)(O)C(=O)Nc1ccc([N+](=O)[O-])c(C(F)(F)F)c1
inactive: Potency [5] | Potency [6] | Potency [7] | Potency [8] | Potency [9] | Potency [10] | Potency [12] | Potency [13] | Potency [14] | Potency [15]

NCCS
inactive: outcome [19]

CCN1CCc2nc(N)oc2CC1
inactive: outcome [19]

Nc1ccc(Cl)cc1
inactive: Potency [5] | Potency [6] | Potency [7] | Potency [8] | Potency [9] | Potency [10] | Potency [11] | Potency [12] | Potency [13] | Potency [14] | Potency [15]

CCOCCOC(C)=O
inactive: Potency [5] | Potency [6] | Potency [7] | Potency [8] | Potency [9] | Potency [10] | Potency [11] | Potency [12] | Potency [13] | Potency [14] | Potency [15]

CCOC(=O)C1=C[C@@]2(CC)CCCN3CCc4c(n1c1ccccc41)[C@H]32
inactive: outcome [19]
